Laboratory results as given in PubChem BioAssay (NCI).
Compounds without any hit were thinned out: in the full panel of roughly 79,000, 15% have a hit. Active and inactive are the calls of the source. Cut-off read from the data, not from the text of the source: active = growth inhibition above about 70%; inactive = the rest.

Key:
[1] = NCI Yeast Anticancer Drug Screen. Data for the rad52 strain (AID 147);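 note: 0% = growth of vehicle-treated control cultures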; settings: S. cerevisiae rad52 mutant growth inhibition, active compounds read high
Method in brief: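 Screen used a yeast mutant impaired in DNA repair. After compound exposure, growth was measured. Values reflect inhibition compared with vehicle-treated cells.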

[2] = NCI Yeast Anticancer Drug Screen. Data for the wt1 strain (AID 149);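 note: 0% = growth of vehicle-treated wt1 cultures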; settings: S. cerevisiae wt1 strain (SPY 50644) growth inhibition, active compounds read high
Method in brief: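 wt1 strain grown with compound or vehicle; inhibition taken from the growth difference.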

[3] = NCI Yeast Anticancer Drug Screen. Data for the rad50EPP+ strain (AID 151);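 note: 0% = growth of vehicle-treated control cultures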; settings: S. cerevisiae rad50 mutant strain, active compounds read high
Method in brief: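 Exposing the rad50EPP+ strain to each compound, growth was compared with vehicle-only cultures to give inhibition.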

[4] = NCI Yeast Anticancer Drug Screen. Data for the mgt1 strain (AID 153); settings: S. cerevisiae mgt1 mutant growth inhibition, active compounds read high
Method in brief: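 Genetically defined yeast (mgt1) treated with compound; inhibition of growth expressed against vehicle-treated controls.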

[5] = NCI Yeast Anticancer Drug Screen. Data for the rad50 strain (AID 155);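 note: 0% = growth of vehicle-only cultures of the same strain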; settings: S. cerevisiae rad50 strain growth inhibition, active compounds read high
Method in brief: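 DNA repair mutant yeast, compound exposure, growth read-out; inhibition is taken relative to vehicle.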

[6] = NCI Yeast Anticancer Drug Screen. Data for the mec2-1 strain (AID 157); settings: S. cerevisiae mec2-1 strain, active compounds read high
Method in brief: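 Readout is yeast growth inhibition, normalised to vehicle-treated controls, in the mec2-1 strain exposed to compound.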

[7] = NCI Yeast Anticancer Drug Screen. Data for the rad14 strain (AID 159);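 note: 0% = growth of vehicle-treated control cultures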; settings: S. cerevisiae rad14 strain growth inhibition, active compounds read high
Method in brief: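 DNA repair-defective yeast, compound-exposed; % growth inhibition derived by comparison with vehicle-treated controls.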

[8] = NCI Yeast Anticancer Drug Screen. Data for the sgs1 mgt1 strain (AID 161);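 note: 0% = growth of cultures given vehicle only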; settings: S. cerevisiae sgs1 mgt1 strain, active compounds read high
Method in brief: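 Growth of a repair-deficient yeast mutant was monitored after compound treatment and expressed as inhibition relative to vehicle-treated cultures.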

[9] = NCI Yeast Anticancer Drug Screen. Data for the CLN2oe strain (AID 163);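 note: 0% = growth of vehicle-only control cultures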; settings: S. cerevisiae CLN2oe strain, active compounds read high
Method in brief: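 Values reflect how much compound exposure reduced yeast growth, referenced to vehicle-exposed cells. Assay organism is a strain with a defined genetic change affecting cell-cycle control.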

[10] = NCI Yeast Anticancer Drug Screen. Data for the cln2 rad14 strain (AID 165);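 note: 0% = growth equal to vehicle treated cultures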; settings: S. cerevisiae cln2 rad14 strain, active compounds read high
Method in brief: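 Relative to vehicle controls, growth inhibition of compound-treated cln2 rad14 yeast was recorded.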

[11] = NCI Yeast Anticancer Drug Screen. Data for the bub3 strain (AID 167); settings: S. cerevisiae bub3 mutant strain, active compounds read high
Method in brief: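 In this screen, a yeast mutant lacking normal mitotic checkpoint function is challenged with compound. Relative growth versus vehicle gives the inhibition value.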

[12] = NCI Yeast Anticancer Drug Screen. Data for the wt2 strain (AID 169);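 note: 0% = growth of vehicle-treated yeast cultures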; settings: S. cerevisiae wt2 strain growth inhibition, active compounds read high
Method in brief: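 Values express reduction in yeast growth under compound treatment, referenced to vehicle-treated cells.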

[13] = NCI Yeast Anticancer Drug Screen. Data for the mlh1 strain (AID 171);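 note: 0% = growth of vehicle-treated control cultures of the same strain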; settings: S. cerevisiae mlh1 strain growth inhibition, active compounds read high
Method in brief: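 Steps: expose the defined-mutant yeast strain to compound; expose a parallel culture to vehicle; measure growth; express compound effect as inhibition relative to the vehicle culture.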

[14] = NCI Yeast Anticancer Drug Screen. Data for the sgs1 strain (AID 173);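 note: 0% = growth of vehicle-only control cultures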; settings: S. cerevisiae sgs1 mutant, active compounds read high
Method in brief: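 Treat defined-mutant yeast with compound; measure growth; calculate inhibition relative to vehicle-treated cells.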

[15] = NCI Yeast Anticancer Drug Screen. Data for the mlh1 rad18 strain (AID 175); settings: S. cerevisiae mlh1 rad18 strain growth inhibition, active compounds read high
Method in brief: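 Test agents were incubated with a yeast strain of defined genotype (DNA damage repair defect). Inhibition of growth was derived by comparison with vehicle-exposed cultures.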

[16] = NCI Yeast Anticancer Drug Screen. Data for the rad18 strain (AID 177); settings: S. cerevisiae rad18 mutant growth inhibition, active compounds read high
Method in brief: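 A genetically defined yeast mutant impaired in DNA damage repair was treated with test compounds, then its growth was measured against cultures receiving vehicle alone.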

[17] = at 5.0 µM (retest, dose inferred, filed as 0.5)
[18] = at 50.0 µM (retest, dose inferred, filed as 5.0)

Measured: growth inhibition

Cc1c(N)nc([C@H](CC(N)=O)NC[C@H](N)C(N)=O)nc1C(=O)N[C@H](C(=O)N[C@H](C)[C@@H](O)[C@H](C)C(=O)N[C@H](C(=O)NCCc1nc(-c2nc(C(=O)NCCC[S+](C)C)cs2)cs1)[C@@H](C)O)C(OC1OC(CO)C(O)C(O)C1OC1OC(CO)C(O)C(OC(N)=O)C1O)c1cnc[nH]1 (stereo partly specified)
inactive: [1]; at 1.2 µM 7% | [1]; at 3.7 µM 19% | [1]; at 11.0 µM 54% | [2]; at 1.2 µM 0% | [2]; at 3.7 µM 1% | [2]; at 11.0 µM 11% | [2]; at 33.0 µM 27% | [3]; at 1.2 µM 0% | [3]; at 3.7 µM 7% | [3]; at 11.0 µM 31% | [3]; at 33.0 µM 68% | [4]; at 1.2 µM -3% | [4]; at 3.7 µM 2% | [4]; at 11.0 µM 11% | [4]; at 33.0 µM 35% | [5]; at 1.2 µM 8% | [5]; at 3.7 µM 27% | [5]; at 11.0 µM 63% | [6]; at 1.2 µM 1% | [6]; at 3.7 µM 12% | [6]; at 11.0 µM 29% | [6]; at 33.0 µM 52% | [7]; at 1.2 µM 4% | [7]; at 3.7 µM 11% | [7]; at 11.0 µM 29% | [9]; at 1.2 µM 2% | [9]; at 3.7 µM -7% | [9]; at 11.0 µM 14% | [9]; at 33.0 µM 43% | [11]; at 1.2 µM -2% | [11]; at 3.7 µM 2% | [11]; at 11.0 µM 14% | [11]; at 33.0 µM 53% | [12]; at 1.2 µM 0% | [12]; at 3.7 µM 2% | [12]; at 11.0 µM 21% | [12]; at 33.0 µM 54% | [13]; at 1.2 µM 0% | [13]; at 3.7 µM 4% | [13]; at 11.0 µM 18% | [13]; at 33.0 µM 61% | [14]; at 1.2 µM 2% | [14]; at 3.7 µM 8% | [14]; at 11.0 µM 31% | [16]; at 1.2 µM 6% | [16]; at 3.7 µM 27% | [16]; at 11.0 µM 67%
active: [1]; at 33.0 µM 91% | [1]; at 100.0 µM 96% | [2]; at 100.0 µM 74% | [3]; at 100.0 µM 94% | [4]; at 100.0 µM 91% | [5]; [17] 98% | [5]; at 33.0 µM 94% | [5]; [18] 99% | [5]; at 50.0 µM 93.2% | [5]; at 100.0 µM 95% | [6]; [17] 99% | [6]; [18] 99% | [6]; at 50.0 µM 93.5% | [6]; at 100.0 µM 94% | [7]; at 33.0 µM 78% | [7]; at 100.0 µM 95% | [8]; [17] 98% | [8]; [18] 99% | [8]; at 50.0 µM 93.3% | [9]; at 100.0 µM 94% | [10]; [17] 96% | [10]; [18] 98% | [10]; at 50.0 µM 89.8% | [11]; [17] 98% | [11]; [18] 99% | [11]; at 50.0 µM 93.7% | [11]; at 100.0 µM 91% | [12]; at 100.0 µM 93% | [13]; at 100.0 µM 95% | [14]; at 33.0 µM 77% | [14]; at 100.0 µM 96% | [15]; [17] 99% | [15]; [18] 99% | [15]; at 50.0 µM 92.8% | [16]; at 33.0 µM 94% | [16]; at 100.0 µM 97%

Nc1nnc(N)n1-n1c(N)nnc1N
inactive: [1]; at 1.2 µM -2% | [1]; at 3.7 µM -2% | [1]; at 11.0 µM -1% | [1]; at 33.0 µM 0% | [1]; at 100.0 µM 10% | [2]; at 1.2 µM -1% | [2]; at 3.7 µM 2% | [2]; at 11.0 µM -2% | [2]; at 33.0 µM -2% | [2]; at 100.0 µM 2% | [3]; at 1.2 µM 1% | [3]; at 3.7 µM 0% | [3]; at 11.0 µM -5% | [3]; at 33.0 µM -14% | [3]; at 100.0 µM -16% | [4]; at 1.2 µM -3% | [4]; at 3.7 µM -4% | [4]; at 11.0 µM -4% | [4]; at 33.0 µM -2% | [4]; at 100.0 µM 1% | [5]; at 1.2 µM -3% | [5]; at 3.7 µM -1% | [5]; [17] -8% | [5]; at 11.0 µM -3% | [5]; at 33.0 µM 1% | [5]; at 50.0 µM 56.1% | [5]; at 100.0 µM 9% | [6]; at 1.2 µM 1% | [6]; at 3.7 µM 3% | [6]; [17] -22% | [6]; at 11.0 µM 4% | [6]; at 33.0 µM 4% | [6]; [18] 36% | [6]; at 50.0 µM 11.8% | [6]; at 100.0 µM 2% | [7]; at 1.2 µM -3% | [7]; at 3.7 µM -3% | [7]; at 11.0 µM -4% | [7]; at 33.0 µM -6% | [7]; at 100.0 µM 0% | [8]; [17] 2% | [8]; at 50.0 µM 27.9% | [9]; at 1.2 µM -3% | [9]; at 3.7 µM -14% | [9]; at 11.0 µM -8% | [9]; at 33.0 µM -6% | [9]; at 100.0 µM -4% | [10]; [17] -2% | [10]; [18] 31% | [10]; at 50.0 µM -13.2% | [11]; at 1.2 µM -1% | [11]; at 3.7 µM -1% | [11]; [17] -18% | [11]; at 11.0 µM 2% | [11]; at 33.0 µM 3% | [11]; [18] 57% | [11]; at 50.0 µM 1.05% | [11]; at 100.0 µM 0% | [13]; at 1.2 µM 0% | [13]; at 3.7 µM 0% | [13]; at 11.0 µM 0% | [13]; at 33.0 µM -1% | [13]; at 100.0 µM 2% | [14]; at 1.2 µM 0% | [14]; at 3.7 µM -1% | [14]; at 11.0 µM -1% | [14]; at 33.0 µM -1% | [14]; at 100.0 µM 4% | [15]; [17] 49% | [15]; at 50.0 µM 19.1% | [16]; at 1.2 µM 0% | [16]; at 3.7 µM -4% | [16]; at 11.0 µM -5% | [16]; at 33.0 µM -4% | [16]; at 100.0 µM 9%
active: [5]; [18] 92% | [8]; [18] 89% | [15]; [18] 96%
